# Reference: article PMC5540273 (PLoS ONE, 2017)
# Assays:
# Settings in all cases: concentration: 1 μM, replicates: in singlicate; n = 1
# [1] = test system: AAK1
# [2] = test system: ABL1-nonphosphorylated
# [3] = test system: ABL1-phosphorylated
# [4] = test system: ABL2
# [5] = test system: ACVR1B
# [6] = test system: ACVR1
# [7] = test system: ACVR2A
# [8] = test system: ACVR2B
# [9] = test system: ACVRL1
# [10] = test system: T1, ADCK3
# T1 construct: gene CABC1
# 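Also: KINOMEscan kinase panel screen.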
Structure (SMILES),%Inh [1],%Inh [2],%Inh [3],%Inh [4],%Inh [5],%Inh [6],%Inh [7],%Inh [8],%Inh [9],%Inh [10]
Nc1n[nH]c2cnc(-c3ccccc3)cc12 [SB-642124],37%,0%,0%,16%,0%,41%,0%,13%,0%,19%
CCn1c(-c2nonc2N)nc2c(C#CC(C)(C)O)nc(OC[C@H](N)c3ccccc3)cc21 [GSK943949],0%,0%,0%,0%,0%,0%,0%,0%,0%,0%
COC(=O)Nc1nc2cc(Oc3ccc(NC(=O)Nc4cc(C(F)(F)F)ccc4F)cn3)ccc2[nH]1.Cl.Cl [GW681170],51%,99.1%,74%,82%,0%,0%,0%,0%,0%,2%
COc1cc(Nc2ncc3c(C)nc(-c4cc5ccccc5[nH]4)n3n2)cc(OC)c1OC [GW869516],0%,32%,24%,21%,8%,0%,9%,24%,0%,22%
CCc1ccc(-c2ccc3c(c2)-c2c(cnn2C)S(=O)(=O)N3C)cc1,0%,7%,0%,0%,14%,0%,5%,0%,17%,0%
COc1cccc(NC(=O)NC2CCN(c3ccnc(Nc4cc(OC)c(OC)c(OC)c4)n3)C2)c1 (stereo not shown) [GSK1379763],74%,0%,0%,0%,0%,0%,89%,0%,0%,0%
Cl.Cl.NCC(C(=O)Nc1cc(Br)c(-c2ccnc3[nH]ccc23)s1)c1ccccc1 (stereo not shown) [GSK1269851],78%,14%,32%,35%,67%,47%,0%,5%,0%,65%
CC(=O)Nc1nc2cnc(Nc3cc(NC(=O)c4cccc(C5(C#N)CC5)c4Cl)ccc3C)nc2s1,23%,99%,59%,70%,0%,0%,0%,0%,0%,0%
O=C(Nc1cccc(-c2nn3ccccc3c2-c2ccnc(Nc3cccc(F)c3)n2)c1)c1c(F)ccc(F)c1Cl [GSK357952],0%,26%,0%,25%,0%,1%,16%,13%,18%,16%
COc1cccc(C(=O)Nc2cccc(Oc3ccc4nc(NC(=O)C5CC5)cn4n3)c2)c1,27%,100%,99.7%,96.3%,0%,0%,1%,18%,8%,10%
